Assay results published in PubChem BioAssay (NCI).
This is part of a sample that, as a whole, favours compounds with a hit. Of some 79,000 tested, about 15% had one in any assay. Activity calls are given as the source filed them. No stated cut-off is given here; in the data, active means growth inhibition above about 70%; inactive means the rest.

What was measured:
[1] = NCI Yeast Anticancer Drug Screen. Data for the rad50 strain (AID 155);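 further: 0% = growth of vehicle-only cultures of the same strain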; details: S. cerevisiae rad50 strain growth inhibition, hits give high values
In short: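 Cells are treated with compound, grown, and their growth is then scored against vehicle-only cultures of the same repair-deficient yeast strain.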

[2] = NCI Yeast Anticancer Drug Screen. Data for the mec2-1 strain (AID 157); details: S. cerevisiae mec2-1 strain, hits give high values
In short: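 Test agents were screened against the mec2-1 yeast strain, with defined DNA repair or cell cycle alteration. Growth was scored as inhibition against vehicle-only controls.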

[3] = NCI Yeast Anticancer Drug Screen. Data for the sgs1 mgt1 strain (AID 161);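 further: 0% = growth of cultures given vehicle only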; details: S. cerevisiae sgs1 mgt1 strain, hits give high values
In short: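 Read-out: growth inhibition vs vehicle controls. Cells: mutant yeast strain deficient in DNA damage repair.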

[4] = NCI Yeast Anticancer Drug Screen. Data for the cln2 rad14 strain (AID 165);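 further: 0% = growth equal to vehicle treated cultures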; details: S. cerevisiae cln2 rad14 strain, hits give high values
In short: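 Growth of compound-exposed yeast (cln2 rad14 genotype) measured and expressed as inhibition relative to vehicle.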

[5] = NCI Yeast Anticancer Drug Screen. Data for the bub3 strain (AID 167); details: S. cerevisiae bub3 mutant strain, hits give high values
In short: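 Part of a panel of yeast mutants defective in DNA damage repair or cell cycle regulation. Each strain is grown with compound, and inhibition is calculated relative to solvent-treated cultures.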

[6] = NCI Yeast Anticancer Drug Screen. Data for the mlh1 rad18 strain (AID 175); details: S. cerevisiae mlh1 rad18 strain growth inhibition, hits give high values
In short: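 In this whole-cell yeast screen, a strain with altered DNA damage repair is challenged with compound, and its growth is measured against matched vehicle-treated controls.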

[7] = at 5.0 µM (retest, dose inferred, filed as 0.5)
[8] = at 50.0 µM (retest, dose inferred, filed as 5.0)

Measured: growth inhibition

CC(=O)Nc1ccc(S(=O)(=O)N/N=C/c2cc(I)cc([N+](=O)[O-])c2O)cc1
inactive: [1]; [7] 9% | [2]; [7] 10% | [3]; [7] 14% | [3]; [8] 69% | [4]; [7] 1% | [4]; [8] 35% | [5]; [7] 1% | [5]; [8] 47% | [6]; [7] 12%
active: [1]; [8] 71% | [1]; at 50.0 µM 89% | [2]; [8] 81% | [2]; at 50.0 µM 81.5% | [3]; at 50.0 µM 89.7% | [4]; at 50.0 µM 83.1% | [5]; at 50.0 µM 70.5% | [6]; [8] 72% | [6]; at 50.0 µM 94.3%

COc1cccc(/C=N/N(C)C)c1O
inactive: [1]; [7] 0% | [1]; [8] 29% | [1]; at 50.0 µM 56% | [2]; [7] -6% | [2]; [8] -17% | [2]; at 50.0 µM 9.05% | [3]; [7] -2% | [3]; [8] 21% | [3]; at 50.0 µM -1.75% | [4]; [7] 0% | [4]; [8] -8% | [4]; at 50.0 µM 11.4% | [5]; [7] 12% | [5]; [8] 29% | [5]; at 50.0 µM 1.4% | [6]; [7] 7% | [6]; [8] 28% | [6]; at 50.0 µM 19.6%

Oc1c(Cl)cccc1-c1ccccc1
inactive: [1]; [7] 2% | [1]; [8] -5% | [1]; at 50.0 µM 20.1% | [2]; [7] -21% | [2]; [8] 0% | [2]; at 50.0 µM 12.2% | [3]; [7] 1% | [3]; [8] 10% | [3]; at 50.0 µM 36.9% | [4]; [7] 1% | [4]; [8] -14% | [4]; at 50.0 µM 1.9% | [5]; [7] 7% | [5]; [8] -4% | [5]; at 50.0 µM 4.45% | [6]; [7] -1% | [6]; [8] 8% | [6]; at 50.0 µM 67.8%

CCOC(=O)C(=O)CC(=O)C(Br)C(Br)c1ccc(Cl)cc1 (stereo not given)
active: [1]; [7] 78% | [1]; [8] 99% | [1]; at 50.0 µM 99.5% | [2]; [7] 85% | [2]; [8] 99% | [2]; at 50.0 µM 99.6% | [3]; [7] 97% | [3]; [8] 99% | [3]; at 50.0 µM 99.4% | [4]; [8] 100% | [4]; at 50.0 µM 99% | [5]; [7] 92% | [5]; [8] 99% | [5]; at 50.0 µM 99.3% | [6]; [7] 90% | [6]; [8] 99% | [6]; at 50.0 µM 99.5%
inactive: [4]; [7] 69%

Cc1ccc(CC2(C(=O)O)Cc3ccc(C)cc3C2)cc1 (stereo not given)
inactive: [1]; [7] -1% | [2]; [7] -12% | [3]; [7] -10% | [4]; [7] 1% | [5]; [7] 6% | [6]; [7] 5%
active: [1]; [8] 100% | [1]; at 50.0 µM 78.3% | [2]; [8] 100% | [2]; at 50.0 µM 86.3% | [3]; [8] 100% | [3]; at 50.0 µM 89.3% | [4]; [8] 100% | [4]; at 50.0 µM 91.2% | [5]; [8] 100% | [5]; at 50.0 µM 91% | [6]; [8] 99% | [6]; at 50.0 µM 92.3%

COc1cc(CCN=Cc2cc(Cl)cc(Cl)c2O)c([N+](=O)[O-])cc1OC
inactive: [1]; [7] 60% | [1]; at 50.0 µM 58.8% | [2]; [7] 42% | [2]; [8] 55% | [2]; at 50.0 µM 69.5% | [3]; [7] 53% | [3]; at 50.0 µM 62.4% | [4]; [7] 35% | [4]; [8] 57% | [4]; at 50.0 µM 43% | [5]; [7] 51% | [6]; [7] 64% | [6]; at 50.0 µM 62.6%
active: [1]; [8] 74% | [3]; [8] 95% | [5]; [8] 94% | [5]; at 50.0 µM 77.7% | [6]; [8] 91%

O=C1CCCC1C(=O)OC1CCCC1 (stereo not given)
inactive: [1]; [7] 42% | [1]; [8] 13% | [1]; at 50.0 µM -7.55% | [2]; [7] 13% | [2]; [8] 4% | [2]; at 50.0 µM -15% | [3]; [7] 7% | [3]; [8] 2% | [3]; at 50.0 µM -18.6% | [4]; [7] 14% | [4]; [8] 3% | [4]; at 50.0 µM 48.5% | [5]; [7] 24% | [5]; [8] 0% | [5]; at 50.0 µM -19.3% | [6]; [7] 14% | [6]; [8] 0% | [6]; at 50.0 µM -11.4%

O=C(O)/C(=C/c1ccccc1)c1ccccc1.[Ag]
active: [1]; [7] 99% | [1]; [8] 99% | [1]; at 50.0 µM 99.4% | [2]; [7] 100% | [2]; [8] 99% | [2]; at 50.0 µM 94.5% | [3]; [7] 100% | [3]; [8] 100% | [3]; at 50.0 µM 99.3% | [4]; [8] 99% | [4]; at 50.0 µM 78.8% | [5]; [7] 100% | [5]; [8] 98% | [5]; at 50.0 µM 93.7% | [6]; [7] 99% | [6]; [8] 99% | [6]; at 50.0 µM 99.4%
inactive: [4]; [7] -14%

[N-]=[N+]=CC(=O)C1(c2ccccc2)OC1c1ccccc1 (stereo not given)
active: [6]; at 50.0 µM 82.8%
inactive: [1]; [7] -20% | [1]; [8] 1% | [1]; at 50.0 µM 23.6% | [2]; [7] 7% | [2]; [8] 10% | [2]; at 50.0 µM 2.55% | [3]; [7] -16% | [3]; [8] -4% | [3]; at 50.0 µM 55.5% | [4]; [7] -21% | [4]; [8] -18% | [4]; at 50.0 µM 32.5% | [5]; [7] -43% | [5]; [8] -6% | [5]; at 50.0 µM -7.55% | [6]; [7] -32% | [6]; [8] -33%

NC(=S)SCCC(=O)O
inactive: [1]; [7] -2% | [1]; [8] 4% | [1]; at 50.0 µM -31.1% | [2]; [7] -6% | [2]; [8] -21% | [2]; at 50.0 µM -41.5% | [3]; [7] -10% | [3]; [8] -14% | [3]; at 50.0 µM -3.95% | [4]; [7] -3% | [4]; [8] -4% | [4]; at 50.0 µM 40.1% | [5]; [7] -11% | [5]; [8] -19% | [5]; at 50.0 µM -21.9% | [6]; [7] -16% | [6]; [8] -4% | [6]; at 50.0 µM 2.85%
